# KLK7 zymogen act: activates the human kallikrein-7 zymogen. purified proKLK7, EDANS-DABCYL substrate fluorescence; 100% is mature enzyme control, 0% vehicle. activation, % at 7 µM. 0.9% of 370,000 active;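 active = activation above the mean of all tested compounds plus 3 SD, computed per campaign excluding outliers beyond control limits, cut at about 13% in these data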
# CendR NRP1 mod: alters CendR peptide binding to human NRP-1; O14786; FAM-RPARPAR peptide binding to NRP-1, fluorescence polarization; inhibition, % at 25 µM; 0.85% of 360,000 active; AID 602438;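 active = inhibition or corrected inhibition above about 18%, plus a signal ratio from 0.5 to 1.5, limit read from the data, passing the limit was not always enough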
# ADAM10 inh: inhibitors of human ADAM10; O14672; inhibition, % at 7 µM; 0.62% of 370,000 active; recombinant ADAM10, EDANS/DABCYL FRET peptide cleavage, 3 h; AID 720582;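 active = inhibition above a per-campaign cutoff equal to the mean of compounds falling between control-based bounds plus 3 SD, cut at about 20% in these data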
# ADAM17 inh: ADAM17 inhibition, QFRET primary screen; 0.83% of 370,000 active; recombinant ADAM17, EDANS/DABCYL FRET peptide cleavage; inhibition, % at 6.95 µM; P78536;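 active = inhibition above the mean of compounds lying between control limits plus 3 SD, set per campaign, cut at about 8.5% in these data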
# sPLA2-III inh: Inhibits HGIII-sPLA2 liposome hydrolysis, primary screen. Q9NZ20. QFRET BODIPY PC-A2 liposome hydrolysis, fluorescence. inhibition, % at 12.2 µM. 0.56% of 370,000 active;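 active = inhibition above mean plus 3 SD of compounds lying within the high and low control bounds, cut at about 19% in these data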
# sPLA2 confirm: human GIII-sPLA2 inhibition, confirmation. shares compounds with sPLA2-III inh. recombinant hGIII-sPLA2, BODIPY PC-A2 QFRET fluorescence. inhibition, % at 12.2 µM. 34% of 2,000 active. AID 743280;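 active = mean inhibition across triplicates above the hit cutoff set in the earlier primary screen, cut at about 19% in these data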
# BODIPY interf: 535nm fluorescence interference, HGIII-sPLA2 counter-screen; inhibition, % at 12.2 µM; 8.5% of 2,000 active; AID 743282; shares compounds with sPLA2-III inh; BODIPY FL product fluorescence interference, QFRET;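 active = average inhibition above the solvent-only control mean plus 3 SD, cut at about 6% in these data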
# BODIPY interf DR: 535nm optical interference dose response, HGIII-sPLA2 counter-screen. BODIPY FL product fluorescence interference, cell-free. IC50, µM. 240 tested, under 10 active. shares compounds with sPLA2-III inh;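 active = IC50 at or below 10 µM; inactive = IC50 above 10 µM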
# Hits are given with their value; – = inactive; · = not tested or not shown. Sampled rows, rich in hits. Any-hit rate of the full collection: about 3.4%.
SMILES,KLK7 zymogen act,CendR NRP1 mod,ADAM10 inh,ADAM17 inh,sPLA2-III inh,sPLA2 confirm,BODIPY interf,others
O=C(NNc1nc(-c2ccccc2)cs1)c1ccccc1,–,–,–,–,35,33,7.3,
C=CCN1C(C(=O)OCC)CSCCS1(=O)=O (centres undefined),–,·,–,–,–,·,·,
COc1ccc(Nc2nc(-c3ccccc3)c3ccccc3n2)cc1,–,–,–,–,–,·,·,
Cc1ccc(NC2=C(Cl)C(=O)c3ccccc3C2=O)cc1,–,–,–,–,–,·,·,
CCOc1ccc(NC(=O)c2ccc3c(c2)S(=O)(=O)N=C2CCCCCN23)cc1,–,–,–,–,19.3,–,–,
CS(=O)(=O)N[C@@H]1C[C@@H]2O[C@@H](CO)CC[C@@H]2O[C@@H]1CCc1ccc(/C=C/c2ccccc2)cc1,–,·,–,–,–,·,·,
COC(=O)c1nc(NNC(=O)c2ccccc2)sc1-c1ccccc1,–,–,–,–,30,30,–,
Cc1ccc2c(c1)c1c(n2CC(O)CNC2CCCC2)CCCC1 (centres undefined),–,–,–,–,20.1,–,–,
COCCCn1cc(CN2CC=CS2(=O)=O)nn1,–,·,–,–,21,–,–,
CCOC(=O)CCc1c(C)c2ccc(OCC)c(C)c2oc1=O,–,·,–,–,–,·,·,
CCOC(=O)N1CCN(C(=O)C(=O)Nc2ccc3nc4n(c(=O)c3c2)CCCCC4)CC1,–,–,–,–,–,·,·,
O=C(NC(=S)Nc1nc(-c2ccc(Br)cc2)cs1)c1ccco1,–,–,–,–,–,·,·,
O=C(N1CCOCC1)C12CC3CC(C1)CC(n1cnc(Cl)n1)(C3)C2,–,–,–,–,21,–,–,
O=C(Nc1cc2c(ccc3ccccc32)oc1=O)C1CCCCC1,–,–,–,–,23,–,–,
CCCCNC(=S)NNC(=O)c1csc(C)c1C,–,–,–,–,27,29,–,BODIPY interf DR=–
CC(C)(C)OC(=O)CNC(=O)c1[nH]cnc1C(=O)NCC(=O)OCc1ccccc1,–,–,–,–,–,·,·,
O=C(NNC(=S)Nc1ccccc1)c1cccc(Br)c1,–,–,–,–,–,·,·,
CC(Sc1nnnn1-c1ccccc1)C(=O)NC1CCCC1 (centres undefined),–,–,–,–,–,·,·,
Cc1cc(N(C)C)ccc1N=Nc1ccc(N)cc1,–,–,–,–,26,38,18,
COc1ccc(N2CCN(C(=S)NC(=O)c3cccs3)CC2)c([N+](=O)[O-])c1,–,–,–,–,26.3,27.5,–,
CC(C)(C)c1cc(-c2n[nH]c(=S)n2-c2ccc(Cl)cc2)n[nH]1,–,–,–,–,20.8,27.0,–,
COC(=O)[C@]12C[C@H](CC(=O)NCc3ccc(C)o3)C(=O)N(Cc3ccc(Cl)cc3Cl)C1=C[C@H](COCc1ccccc1)O[C@@H]2C,–,·,–,–,–,·,·,
COc1ccc(C(NC(=O)C(C)C)c2ccc3cccnc3c2O)cc1 (centres undefined),–,–,–,–,23,19,–,
COC(c1ccccc1)c1nnc(CCC(=O)NC2CCCCC2)o1 (centres undefined),–,–,–,–,–,·,·,
CCCCn1c(C23CC4CC(CC(C4)C2)C3)n[nH]c1=S,–,–,–,–,25.1,43.9,–,BODIPY interf DR=–
SMILES,KLK7 zymogen act,CendR NRP1 mod,ADAM10 inh,ADAM17 inh,sPLA2-III inh,sPLA2 confirm,BODIPY interf,others
CCc1cccc(Nc2cc(C)n(-c3cccc(CC)c3)c(=O)c2)c1,–,·,–,–,–,·,·,
O=C(C(=O)N1CCC(CNS(=O)(=O)c2ccc(F)cc2)CC1)c1cc2ccccc2o1,–,·,–,–,–,·,·,
CC(C)CN1C(=O)C[C@@]2(C(=O)N(C)c3ccc(NS(=O)(=O)c4ccc(F)cc4)cc32)C1c1ccccc1 (some centres undefined),–,·,–,–,–,·,·,
CC1CN(c2ccc([N+](=O)[O-])c(NCCOc3ccccc3)c2)CCN1 (centres undefined),–,–,–,–,39,–,–,
Cc1ccc(C)c(NC(=O)[C@@H]2CCCN2S(=O)(=O)c2cccc3cccnc23)c1,·,·,–,–,–,·,·,
COc1cccc(NC(=O)[C@H](C)NC(=O)N2CCn3c2nc2ccccc23)c1,–,–,–,–,–,·,·,
CCOc1ccc(-n2c(SCc3ccc(C#N)cc3)nnc2-c2ccco2)cc1,–,·,–,–,–,·,·,
CCOC(=O)c1sc(=S)n(-c2ccc(OC)cc2)c1N,–,–,–,–,24.9,–,–,
Cc1ccc2sc(NNC(=O)c3cc(-c4cccs4)nc4ccccc34)nc2c1C,–,·,–,–,–,·,·,
